Experimental findings from PubChem BioAssay AID504332 (National Center for Advancing Translational Sciences (NCATS), 2011) are described below.

Values joined by “and” are separate entries in the source; they are usually repeats but may differ in a detail not shown here. Identical values can stand only once. The whole screen tested about 350,000 compounds, of which about 31,000 (8.9%) were called active. Inconclusive results (about 15%) are left out. The sample as a whole holds a higher share of actives than the screen did. More than one record can exist for a structure, and the calls need not agree. A number with no mark means an inactive call. Calls follow the shape of the dose curve; as a rule, active = well fitted inhibition curve with a large enough effect; inconclusive = small, poorly fitted or top-dose-only effect; inactive = no such curve, though single readings can be large or run the other way.
% is scaled to controls: 0 for no effect and ±100 for the full control effect; potency is read from the fitted curve at half-maximal effect.

Chain of Histone-lysine N-methyltransferase EHMT2 (Homo sapiens) (Q96KQ7 913-1193 limits assumed): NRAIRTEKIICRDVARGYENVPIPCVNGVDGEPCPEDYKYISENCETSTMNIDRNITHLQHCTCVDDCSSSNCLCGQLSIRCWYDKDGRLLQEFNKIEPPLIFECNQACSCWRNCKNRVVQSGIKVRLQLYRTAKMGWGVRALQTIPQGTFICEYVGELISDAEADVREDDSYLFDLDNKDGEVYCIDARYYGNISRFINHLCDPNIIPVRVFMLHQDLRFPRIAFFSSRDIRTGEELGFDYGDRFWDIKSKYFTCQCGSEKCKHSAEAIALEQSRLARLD

This assay has as its target Histone-lysine N-methyltransferase EHMT2 (Homo sapiens) (UniProt Q96KQ7). Put plainly: qHTS Assay for Inhibitors of Histone Lysine Methyltransferase G9a. Also: nearly all actives have a fitted effect of over 75% in size. The following applies: G9a H3K9 monomethylation, AlphaScreen, 2 h; series mostly up to 59 µM; activity, negative = inhibition: at the top concentration. The procedure, abridged:
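Using a bead-based AlphaScreen, monomethylated H3K9 product from 2 h room-temperature reactions (G9a 20 nM, peptide 500 nM, SAM 20 uM) was detected with 0.5 ug/mL rabbit anti-H3K9me1 antibody.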
For the compound `COc1cc(/C=N/Nc2nn3cnnc3c3ccccc23)cc(OC)c1OC`, the “activity, negative = inhibition” value was -5.49%. Same read-out and setting: next, `CCn1c2ccccc2c2cc(NC(=S)N3CCOCC3)ccc21`: 7.32% [at 12.7 µM]. On the same count and under the same terms, to `Cn1nnc2c(N3CCN(c4ccccc4)CC3)ncnc21` belongs 1.37%; to `CCOC(=O)C1CCN(c2ccc(C(=O)O)cc2[N+](=O)[O-])CC1`, -4.88%; to `CN(C)S(=O)(=O)c1cc(C(=O)Nc2ccn(C)n2)c(Cl)cc1Cl`, 19.1% [at 12.7 µM].

For the compound `Cc1ccc(NC(=O)c2ccc(CN3CC(=O)N4CCCCC4C3=O)cc2)c(Cl)c1` (configuration not stated), the “activity, negative = inhibition” value was -21.2%.

Regarding `CCOC(=O)c1[nH]c(C)c(CCC(=O)N2CCN(c3ccccc3)CC2)c1C`, the “activity, negative = inhibition” value is -27.2%. On the same count and under the same terms, next, `CCCN1C(=O)C(O)(CC(=O)c2ccc(CC)cc2)c2cc(Br)ccc21` (configuration not stated): 8.12%.

For the compound `O=C(COC(=O)c1ccc2ncsc2c1)Nc1ccc(Cl)cc1`, the activity, negative = inhibition was -43.9% [at 12.7 µM]. The same measure, in the same setting: next, `Cc1ccsc1C(=O)NCCc1ccco1`: -0.499% [at 12.7 µM].

As for `Cc1ccc(/C=C/C(=O)OCC(=O)NCc2ccc(Cl)cc2)o1`, the activity, negative = inhibition was -2.38% [at 2.33 µM]. Consider `CCCCNC(=O)CSc1nc2ccc(NC(=O)CSc3nnc(N)s3)cc2s1`, for which the Potency is 2 µM (active). On to `O=C(COc1ccccc1F)Nc1ccc(C(=O)OCc2cc(=O)n3nc(C4CC4)sc3n2)cc1`, for which the “activity, negative = inhibition” value is 7.25%.

Consider `Cc1nc2ccccc2c(=O)n1NC(=O)c1ccc(Cl)c([N+](=O)[O-])c1`, for which the “activity, negative = inhibition” value is -4.51% [at 2.33 µM]. As to `COCCCn1c(CCC(=O)O)ccc1-c1ccc(F)cc1`, the Potency is 11.2 µM (active).

Consider `Cc1ccc(N2C(=O)S/C(=C/c3cn(C)c4ccccc34)C2=O)cc1`, for which the activity, negative = inhibition is 1.11% [at 102 µM].

As for `CCN(C(=O)CSc1nnc(-c2ccc(OC(F)F)cc2)n1N)C1CCS(=O)(=O)C1` (configuration not stated), the “activity, negative = inhibition” value was -29.8%. The same measure, in the same setting: next, `COc1ccc(CCNC(=O)c2cnc3sc(N4CCCCCC4)nn3c2=O)cc1OC`: 11.6%; `CNc1ccc(-c2nc(-c3ccccc3C)no2)cc1[N+](=O)[O-]`: -37.9%. Still for that read-out and setting: next, `O=C(O)c1cc(S(=O)(=O)N(Cc2ccccc2)c2ccccc2)ccc1Cl`: -15% [at 102 µM]; `CCOc1ccc(NS(=O)(=O)c2ccc(Cl)c(C(=O)N(C)Cc3cccnc3)c2)cc1`: 9.93% [at 12.7 µM]. On to `O=C(Cn1ncn2nc(-c3cccs3)cc2c1=O)NCc1cccc(Br)c1`, for which the “activity, negative = inhibition” value is -32.8%.

Take `Cn1ccc(=Nc2ccc(NC(=O)c3ccc(N=c4ccn(C)c5ccc([N+](=O)[O-])cc45)cc3)cc2)cc1`: the Potency was 15.8 µM (active). On to `N#C/C(=C\c1ccc(O)c(O)c1)C(=O)NCc1ccccc1`, for which the Potency is 5.01 µM (active) and 5.62 µM (active) and 4.74 µM (active). `COc1ccc(C)cc1NC(=O)CCCN1C(=O)NC(C)(C)C1=O`: the activity, negative = inhibition was 20.4% [at 2.33 µM]. Same read-out and setting: next, `Cc1ccc(Cc2nnc(SCC(=O)Nc3ccccc3C)[nH]c2=O)cc1`: 1.18% [at 102 µM]; `CCOC(=O)c1c(-c2ccccc2)csc1NC(=S)NC(=O)c1ccccc1`: -11.6%; `NS(=O)(=O)c1ccc(NC(=O)C(=O)Nc2ccc3nc4n(c(=O)c3c2)CCCCC4)cc1`: -25.2%. Take `Cc1cc(C)c(/C=C2\C(=O)Nc3ccccc32)[nH]1`: the Potency is 4.47 µM (active) and 16.8 µM (active); the activity, negative = inhibition was -50.4% [at 12.7 µM].

`CC(C)c1cc(C(=O)O)n[nH]1`: the Potency was 44.7 µM (active). Regarding `O=C(c1cccs1)N1CCN(Cc2ccc3c(c2)OCO3)CC1`, the Potency was 56.2 µM (active).

As for `COc1ccc(-c2nnc(SCC(=O)NC3CCCCC3)o2)cc1OC`, the “activity, negative = inhibition” value is 5.72% [at 102 µM]. Regarding `Cc1ccc(-n2ncc3c2CCCC3NC(=O)c2cnccn2)cc1C` (configuration not stated), the “activity, negative = inhibition” value is -6.28% [at 0.501 µM]. Still for that read-out and setting: to `O=C(CCC1CCCC1)N=C1SC2CS(=O)(=O)CC2N1Cc1ccccc1` (configuration not stated) belongs 4.22% [at 102 µM]; to `CCOc1cc2[nH]c(=O)n(Cc3ccc(C(=O)NCCN(CC)CC)cc3)c(=O)c2cc1OCC`, -1.55%. In the case of `COc1cccc(/C=C/C(=O)OCC(=O)N2CCN(c3ccccc3)CC2)c1`, the activity, negative = inhibition is -4.22% [at 12.7 µM]. Turning to `O=C(c1cccs1)N1CCC(c2nc3ccccc3s2)CC1`, the Potency was 39.8 µM (active). In the case of `CC(C)NC(=O)C1CCC(Cn2c(=O)c3sccc3n(Cc3ccc(F)cc3)c2=O)CC1` (configuration not stated), the “activity, negative = inhibition” value was 9.1%.

Take `COc1ccc(F)cc1S(=O)(=O)NCC(c1ccc2c(c1)OCO2)N1CCN(C)CC1` (configuration not stated): the Potency is 50.1 µM (active). Consider `O=C(c1ccccc1)N1CCN(c2ccc([N+](=O)[O-])c(NCc3ccco3)c2)CC1`, for which the “activity, negative = inhibition” value is 44.5% [at 0.501 µM]. On the same count and under the same terms, next, `CCCCC/C=C/C1=CC(=O)C[C@H](c2ccc(Cl)cc2)C1`: 8.79% [at 0.501 µM]. Turning to `COc1ccc(CCNC(=O)COC(=O)Cc2cccc(F)c2)cc1`, the “activity, negative = inhibition” value was 5.11% [at 0.501 µM].

On to `COC(=O)C1(C)CC1(c1ccccc1)c1ccccc1` (configuration not stated), for which the “activity, negative = inhibition” value is 48.6% [at 102 µM]. Consider `O=C(O)C1CCCN1S(=O)(=O)c1ccc(Br)cc1` (configuration not stated), for which the “activity, negative = inhibition” value is -11.1% [at 0.501 µM]. On the same count and under the same terms, to `COc1ccc(C(=O)OC(C)C(=O)NC2CCCC2)cc1S(=O)(=O)N1CCOCC1` (configuration not stated) belongs 22.8% [at 12.7 µM]. Still for that read-out and setting: next, `Cc1ccc(Nc2ccc3cc(S(=O)(=O)N4CCCCC4)ccc3n2)cc1F`: 1.39%.
